The full list was thinned out, with hits kept by preference.
Pf Dd2 inh = Plasmodium falciparum Dd2 growth inhibition. Potency, µM (highest dose often 28.9 µM), for the others: at the top dose activity, negative = inhibition, actives largely listed as inhibitors. AID 1347417. actives 4.3% (n = 120,000). P. falciparum Dd2 growth, SYBR Green, 72 h; active means well fitted inhibition curve with a large enough effect;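 further: plate controls were DMSO vehicle for no effect and reference drug for full effect; nearly all actives have a fitted effect of over 65% in size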
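Readout: SYBR Green fluorescence, 485 nm excitation, 535 nm emission, after ~16 h lysis at 37C. Before that, Dd2-infected red cells (2.5% hematocrit) grew 72 h with compound, 29 uM top final concentration.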
Starred values were filed as active, the others as inactive; [ ] = dose if it differs, or a comment. Potency means the concentration at half of the fitted maximal effect.

For Cc1c(Cl)c(C(=O)N2CCCC(C)(Cc3ccc4c(c3)OCO4)C2)nn1C (configuration not stated) the results were Pf Dd2 inh -5%.
Screening O=C(c1ccc(Cl)cc1)N1CCC2(C1)C(=O)N(Cc1ccccc1)c1ccccc12 (configuration not stated) returned Pf Dd2 inh -22%.
Cc1cn2nc(C(=O)N3CCC(NC(=O)c4ccsc4)CC3)cc2c(=O)[nH]1 was read as Pf Dd2 inh -26%.
Screening N#Cc1ccccc1CN1CCCCCCNC(=O)[C@@H]2CCC[C@@H]21 returned Pf Dd2 inh 2.8µM*.
Screening NC(=O)[C@@H]1CCCN1CC[C@H]1CN(C(=O)COc2ccccc2)CC[C@H]1CC(=O)O returned Pf Dd2 inh -5%[44.1 µM].
Screening CC(=O)NCC(=O)N1CC(F)(F)C[C@H]1c1nc(C2CC2)no1 returned Pf Dd2 inh 10%.
Screening COc1cccc(NC(=O)c2cccn(Cc3ccccc3C)c2=O)c1 returned Pf Dd2 inh inactive.
`COc1ccc(Nc2c3c(nc4ccc(NC(=O)c5ccc(F)cc5)cc24)CCCC3)cc1OC` gave Pf Dd2 inh 4µM*.
For O=C1CCN(S(=O)(=O)c2ccccc2)CCCN(C(=O)Nc2ccccc2F)CCN1 the results were Pf Dd2 inh 3%.
Screening CCc1ccc(-n2c(N3CCN(c4cccc(C)c4C)CC3)nc3ccccc3c2=O)cc1 returned Pf Dd2 inh 11µM*.
`COc1cc(NC(=O)O[C@@H]2CC[C@]3(C)C(CC[C@@H](O)[C@H]3CC(=O)N3CCCCC3)[C@]2(C)CO)cc(OC)c1OC` (some centres not stated) gave Pf Dd2 inh 5µM*.
`O=C1NC(=NC2CCCCC2)C2(CCN(Cc3ccc(F)cc3)CC2)N1c1cccnc1` gave Pf Dd2 inh 4%.
Screening Cn1ccc2c(NC(=O)C[C@H]3NC(=O)c4ccccc4NC3=O)cccc21 returned Pf Dd2 inh inactive.
For COC[C@H]1NC(=O)CC[C@H]1C(=O)NCc1ccccc1OC the results were Pf Dd2 inh -29%.
Screening CCCCN(Cc1ccccc1)S(=O)(=O)c1cc(Br)cc2c1N(C(C)=O)CC2 returned Pf Dd2 inh inactive.
For CCOC(=O)c1c(Nc2ccc(F)cc2)nnc(-c2ccccc2)c1-c1ccccc1 the results were Pf Dd2 inh -29%.
COCCCNC(=O)c1c(OCC2CC2)cc(=O)n2c1CCOCC2 was read as Pf Dd2 inh -4%.
`FC(F)(F)c1ccc(CN2CCC3(CC2)CC(c2cccnc2)=NO3)cc1` gave Pf Dd2 inh inactive.
For COc1cc(Cl)c(C)cc1Nc1c2c(nc3ccccc13)CCC2 the results were Pf Dd2 inh 8.9µM*.
For Cc1ccc(Cl)cc1N1CCN(C(=O)c2cnn(C(C)(C)C)c2C2CCN(C(=O)OC(C)(C)C)CC2)CC1 the results were Pf Dd2 inh 7.9µM*.
Screening CNC(=O)[C@@H](c1ccccc1)N1CCC[C@H]1C(=O)N(C)Cc1ccccc1 returned Pf Dd2 inh -16%[44.1 µM].
`CC(C)C1c2nccn2CCCN1C(=O)CCn1cccn1` (configuration not stated) gave Pf Dd2 inh -15%.
O=C1CCC(CNC(=O)c2nc(-c3ccccc3)cc3[nH]ccc23)N1 (configuration not stated) was read as Pf Dd2 inh 3%[44.1 µM].
Screening COc1ccc2ccc(OCc3nc(C(=O)N(C)CC4COCCO4)co3)cc2c1 (configuration not stated) returned Pf Dd2 inh inactive.
For CC(=O)N1CCc2c(sc(NC(=O)CSc3ccc(F)cc3)c2-c2nc3ccccc3s2)C1 the results were Pf Dd2 inh inactive.
For CC(=O)N1C[C@@H]2CCCN3CCC[C@@H]([C@H]23)[C@H]1CCCC(=O)NCCCN1CCCC1=O the results were Pf Dd2 inh 38%.
`CCOc1ccc(-c2cc3nc(C4CCN(C(=O)OC(C)(C)C)CC4)c(C(=O)Nc4cccc(Cl)c4C)cn3n2)cc1` gave Pf Dd2 inh 5µM*.
`CN(Cc1cccnc1)c1ccc2ncc(Nc3ccc4c(c3)OCO4)n2n1` gave Pf Dd2 inh 7.9µM*.
Screening CCOC(=O)C1CCN(C(=O)CCN(CC)C(=O)c2cc(C)oc2C)CC1 returned Pf Dd2 inh -5%.
For CN1c2cc(C(=O)NCc3ccc(F)c(Cl)c3)ccc2C(=O)N2CCCCC21 (configuration not stated) the results were Pf Dd2 inh inactive.
For Cn1cc(CN2CCNc3cc(-c4ccccc4)ncc3C2)cn1 the results were Pf Dd2 inh inactive.
`COc1ccc(N2CC3CCC(C2)N3Cc2ccc(-c3ccccc3)cc2)cc1` gave Pf Dd2 inh 9%.
COC1C(=O)N(CC2CC2)C12CCN(S(=O)(=O)c1c(C)nn(C)c1C)CC2 (configuration not stated) was read as Pf Dd2 inh -1%.
For CCc1ccc(C(=O)c2cn(CC(=O)Nc3ccc(Cl)cc3)c3cc4c(cc3c2=O)OCO4)cc1 the results were Pf Dd2 inh -28%.
O=C(Nc1ncc(-c2cccc(F)c2)c2c1OCC2)c1ccc(F)c(Cl)c1 was read as Pf Dd2 inh inactive.
CCOc1ccc(NC(=O)NCCCN2CCN(c3ccc(F)cc3)CC2)cc1 was read as Pf Dd2 inh inactive.
Screening CCCN1CCC2(CCN(C(=O)OC)CC2)Oc2ccccc21 returned Pf Dd2 inh inactive.
`CCCc1noc(-c2cn(C3CCN(C(=O)c4ccoc4)CC3)nn2)n1` gave Pf Dd2 inh inactive.
For COC[C@@H]1CN(Cc2ccc(OC)c(C)c2)C[C@H]1C(=O)NC1CC1 the results were Pf Dd2 inh -2%.
For O=C(O)c1cc(-c2ccccc2CO)cc(S(=O)(=O)N2CCCCCC2)c1 the results were Pf Dd2 inh 1%.
For OCc1cccc(-c2ccc3ncc(Nc4cccnc4)n3n2)c1 the results were Pf Dd2 inh -4%[44.1 µM].
For CCN(CC)CCCNc1cc(-c2ccccc2)nc(C)n1 the results were Pf Dd2 inh -27%.
Screening COc1ccc(-c2cc(N3CCCC(NC(=O)Cc4cccs4)C3)n[nH]2)cc1 (configuration not stated) returned Pf Dd2 inh -11%.
Screening CC(C)OCCCN1C(=O)c2[nH]nc(-c3ccccc3O)c2C1c1ccccc1F (configuration not stated) returned Pf Dd2 inh 11µM*.
COCCN1CCC(CN(Cc2ccncc2)C(=O)c2cnccn2)CC1 was read as Pf Dd2 inh 0%.
O=C(NCCc1cccs1)C1CN(S(=O)(=O)c2cccnc2)CC12CCCCC2 (configuration not stated) was read as Pf Dd2 inh -5%.
CCCS(=O)(=O)c1nc(S(=O)(=O)c2ccc(C)cc2)c(N(CC)CC)s1 was read as Pf Dd2 inh inactive.
Screening CCc1cccc(C)c1Nc1c(-c2ccc(N(C)C)cc2)nc2cnccn12 returned Pf Dd2 inh -22%.

Bioassay records deposited in PubChem by National Center for Advancing Translational Sciences (NCATS).
